According to PubChem BioAssay (NCI):
Values joined by “and” are separate entries in the source; they are usually repeats but may differ in a detail not shown here. Equal entries are not always repeated. About 83,000 compounds went through this panel and 20% of them were active in at least one assay; those are over-represented in the sample as a whole.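 Percent growth is the endpoint: 0 to 100 indicates growth inhibition (40 means 60% inhibition), 0 means no net growth, and negative values indicate cell death.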 A number with no mark means an inactive call. Active and inactive are the calls of the source. Rule for the calls: active = growth percent below 10; inactive = the rest.

How the values were obtained:
Assay in all cases: NCI-60 one-dose screen, 48 h (100 = growth as untreated, 0 = no growth, -100 = all killed)
DU-145 prostate = test system: DU-145 prostate
K-562 leukemia = test system: K-562 leukemia
MALME-3M melanoma = test system: MALME-3M melanoma
MDA-MB-231 breast = test system: MDA-MB-231 breast
RXF 393 renal = test system: RXF 393 renal
SF-268 CNS = test system: SF-268 CNS
SF-295 CNS = test system: SF-295 CNS
SF-539 CNS = test system: SF-539 CNS
UACC-257 melanoma = test system: UACC-257 melanoma
M14 melanoma = test system: M14 melanoma

Q: Which growth (DU-145 prostate; 10 µM unless noted) does the source give for `N#C/C(=C/c1c(O)ccc2ccccc12)C(N)=O` here?
A: 104%

Q: What about the growth (K-562 leukemia; 10 µM unless noted) of the same molecule?
A: 97.4%

Q: What about the growth (MALME-3M melanoma; 10 µM unless noted) of the same molecule?
A: 99.4%

Q: And the growth (MDA-MB-231 breast; 10 µM unless noted)?
A: 86.4%

Q: What about the growth (RXF 393 renal; 10 µM unless noted) of the same molecule?
A: 98.3%

Q: And the growth (SF-268 CNS; 10 µM unless noted)?
A: 95.4%

Q: And the growth (SF-295 CNS; 10 µM unless noted)?
A: 91.2%

Q: And the growth (SF-539 CNS; 10 µM unless noted)?
A: 102%

Q: What about the growth (UACC-257 melanoma; 10 µM unless noted) of the same molecule?
A: 106%

Q: What about the growth (M14 melanoma; 10 µM unless noted) of the same molecule?
A: 94.5%

Q: What does the source list for `Nc1ccccc1Nc1ccccc1`?
A: growth (DU-145 prostate; 10 µM unless noted): 100% and 93.4%; growth (K-562 leukemia; 10 µM unless noted): 67.8% and 85.5%; growth (MALME-3M melanoma; 10 µM unless noted): 117% and 136%; growth (MDA-MB-231 breast; 10 µM unless noted): 82.1% and 71.7%; growth (RXF 393 renal; 10 µM unless noted): 122% and 129%; growth (SF-268 CNS; 10 µM unless noted): 90.4% and 77.8%; growth (SF-295 CNS; 10 µM unless noted): 98.4%; growth (SF-539 CNS; 10 µM unless noted): 94.8% and 78.5%; growth (UACC-257 melanoma; 10 µM unless noted): 86.1% and 115%; growth (M14 melanoma; 10 µM unless noted): 106% and 102%

Q: Which growth (DU-145 prostate; 10 µM) does the source give for `CC(C)(C)c1cc(NC(=O)Cc2ccc(-c3cnc4cc(-c5cnn(CCN6CCOCC6)c5)ccc4n3)cc2)no1` here?
A: 23.7%

Q: What about the growth (DU-145 prostate; 30 µM) of the same molecule?
A: 19.8%

Q: What about the growth (K-562 leukemia; 10 µM) of the same molecule?
A: 2.41% (active)

Q: What about the growth (K-562 leukemia; 30 µM) of the same molecule?
A: -1.34% (active)

Q: What about the growth (MALME-3M melanoma; 10 µM) of the same molecule?
A: -5.96% (active)

Q: What about the growth (MALME-3M melanoma; 30 µM) of the same molecule?
A: -9.19% (active)

Q: And the growth (MDA-MB-231 breast; 10 µM)?
A: 9.54% (active)

Q: And the growth (MDA-MB-231 breast; 30 µM)?
A: 14.9%

Q: And the growth (RXF 393 renal; 10 µM unless noted)?
A: -20.5% (active)

Q: What about the growth (SF-268 CNS; 10 µM) of the same molecule?
A: 19.9%

Q: And the growth (SF-268 CNS; 30 µM)?
A: 24.7%

Q: What about the growth (SF-295 CNS; 10 µM) of the same molecule?
A: 21.4%

Q: What about the growth (SF-295 CNS; 30 µM) of the same molecule?
A: 15.4%

Q: What about the growth (SF-539 CNS; 10 µM) of the same molecule?
A: -5.64% (active)

Q: And the growth (SF-539 CNS; 30 µM)?
A: -9.45% (active)

Q: What about the growth (UACC-257 melanoma; 10 µM) of the same molecule?
A: 27.1%

Q: What about the growth (UACC-257 melanoma; 30 µM) of the same molecule?
A: 31%

Q: And the growth (M14 melanoma; 10 µM unless noted)?
A: 15%

Q: Which results are given for `CC(=O)Nc1cc(S(=O)(=O)O)cc2cc(S(=O)(=O)O)c(N=Nc3ccccc3)c(O)c12`?
A: growth (DU-145 prostate; 10 µM unless noted): 118% and 114%; growth (K-562 leukemia; 10 µM unless noted): 107% and 84.6%; growth (MALME-3M melanoma; 10 µM unless noted): 110% and 99.4%; growth (MDA-MB-231 breast; 10 µM unless noted): 100% and 104%; growth (RXF 393 renal; 10 µM unless noted): 107% and 113%; growth (SF-268 CNS; 10 µM unless noted): 107% and 100%; growth (SF-295 CNS; 10 µM unless noted): 105% and 110%; growth (SF-539 CNS; 10 µM unless noted): 105%; growth (UACC-257 melanoma; 10 µM unless noted): 115% and 94.5%; growth (M14 melanoma; 10 µM unless noted): 103% and 97.8%

Q: How did the growth (DU-145 prostate; 1 µM) turn out when `CNC(=O)c1cc(Oc2ccc(CC(=O)Nc3cc(C(C)(C)C)nn3C)cc2)ccn1` was run?
A: 91.6%

Q: And the growth (DU-145 prostate; 10 µM)?
A: 76.3%

Q: And the growth (DU-145 prostate; 30 µM)?
A: 103%

Q: What about the growth (K-562 leukemia; 1 µM) of the same molecule?
A: 41.9%

Q: What about the growth (K-562 leukemia; 10 µM) of the same molecule?
A: 33.9%

Q: And the growth (K-562 leukemia; 30 µM)?
A: 28.3%

Q: And the growth (MALME-3M melanoma; 1 µM)?
A: 60.5%

Q: What about the growth (MALME-3M melanoma; 10 µM) of the same molecule?
A: 61.4%

Q: And the growth (MALME-3M melanoma; 30 µM)?
A: 66%

Q: What about the growth (MDA-MB-231 breast; 1 µM) of the same molecule?
A: 78.6%

Q: And the growth (MDA-MB-231 breast; 10 µM)?
A: 69.1%

Q: What about the growth (MDA-MB-231 breast; 30 µM) of the same molecule?
A: 71.9%

Q: What about the growth (RXF 393 renal; 1 µM) of the same molecule?
A: 98.3%

Q: And the growth (RXF 393 renal; 10 µM)?
A: 79.9%

Q: What about the growth (SF-268 CNS; 1 µM) of the same molecule?
A: 86.9%

Q: And the growth (SF-268 CNS; 10 µM)?
A: 70.9%

Q: What about the growth (SF-268 CNS; 30 µM) of the same molecule?
A: 98.7%

Q: And the growth (SF-295 CNS; 1 µM)?
A: 58.1%

Q: And the growth (SF-295 CNS; 10 µM)?
A: 37.1%

Q: What about the growth (SF-295 CNS; 30 µM) of the same molecule?
A: 33.9%

Q: And the growth (SF-539 CNS; 1 µM)?
A: 67.1%

Q: And the growth (SF-539 CNS; 10 µM)?
A: 66.7%

Q: What about the growth (SF-539 CNS; 30 µM) of the same molecule?
A: 69.2%

Q: And the growth (UACC-257 melanoma; 1 µM)?
A: 60.5%

Q: What about the growth (UACC-257 melanoma; 10 µM) of the same molecule?
A: 55.7%

Q: And the growth (UACC-257 melanoma; 30 µM)?
A: 47.7%

Q: What about the growth (M14 melanoma; 1 µM) of the same molecule?
A: 96.5%

Q: What about the growth (M14 melanoma; 10 µM) of the same molecule?
A: 88%

Q: For `Cc1[nH]c(-c2nc3ccccc3[nH]2)c(C)c1C(=O)NC(C)C1CCCCC1` (stereo unspecified), which growth (DU-145 prostate; 10 µM) is on record?
A: 98.8%

Q: What about the growth (DU-145 prostate; 100 µM) of the same molecule?
A: -96.3% (active)

Q: What about the growth (K-562 leukemia; 10 µM) of the same molecule?
A: 68.7%

Q: What about the growth (K-562 leukemia; 100 µM) of the same molecule?
A: -24.3% (active)

Q: What about the growth (MALME-3M melanoma; 10 µM) of the same molecule?
A: 82.1%

Q: What about the growth (MALME-3M melanoma; 100 µM) of the same molecule?
A: -72.6% (active)

Q: What about the growth (MDA-MB-231 breast; 10 µM) of the same molecule?
A: 70.3%

Q: And the growth (MDA-MB-231 breast; 100 µM)?
A: -70.8% (active)

Q: What about the growth (RXF 393 renal; 10 µM) of the same molecule?
A: 77.2%

Q: And the growth (RXF 393 renal; 100 µM)?
A: -92% (active)

Q: And the growth (SF-268 CNS; 10 µM)?
A: 94.9%

Q: What about the growth (SF-268 CNS; 100 µM) of the same molecule?
A: -71.4% (active)

Q: What about the growth (SF-295 CNS; 10 µM) of the same molecule?
A: 101%

Q: What about the growth (SF-295 CNS; 100 µM) of the same molecule?
A: -88.8% (active)

Q: And the growth (SF-539 CNS; 10 µM)?
A: 89.4%

Q: What about the growth (SF-539 CNS; 100 µM) of the same molecule?
A: -97.7% (active)

Q: What about the growth (UACC-257 melanoma; 10 µM) of the same molecule?
A: 87%

Q: And the growth (UACC-257 melanoma; 100 µM)?
A: -64.6% (active)

Q: What about the growth (M14 melanoma; 10 µM) of the same molecule?
A: 83.1%

Q: What about the growth (M14 melanoma; 100 µM) of the same molecule?
A: -73.2% (active)
